Compounds with a hit are over-represented: about 0.68% of the library has one in this group of screens.
RN4220 kill = kills Staphylococcus aureus RN4220. S. aureus RN4220 growth, OD600, 16 h. inhibition, % (test concentration not listed). 330,000 compounds, 0.33% hits. AID 1259311; in the data active = inhibition above about 85%;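 note: plate controls were untreated cells for no effect and reference antibiotic for full effect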
ugtP null kill = kills S. aureus RN4220 lacking UgtP; 330,000 compounds, 0.54% hits; S. aureus RN4220 ugtP deletion, OD600 growth, 16 h; growth inhibition, % (concentration not given with the values); AID 1259309; in the data active = growth inhibition above about 68%;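 note: plate controls were untreated wells for no effect and antibiotic for full effect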
Mtb hypoxia rep = Mtb hypoxia fluorescent reporter inhibition; M. tuberculosis hypoxia-regulated fluorescent reporter, fluorescence; 300,000 compounds, 0.1% hits; fluorescence inhibition, % (test concentration not listed); in the data active = fluorescence inhibition mostly above about 23%, no sharp cut-off; inactive = mostly below about 17%
* = called active by the depositor; / = no result given.

SMILES	RN4220 kill	ugtP null kill	Mtb hypoxia rep
Cc1ccc(/C(O)=C/C(=O)C(=O)NNC(=O)C(O)(c2ccccc2)c2ccccc2)cc1	6.8	60.3	1.5
O=C1C=C(c2cccs2)C[C@H](c2ccccc2)[C@H]1n1nnc([N+](=O)[O-])n1	72.0	97.8*	20.6
Fc1ccccc1-c1nc(-c2ccc(Cl)cc2)no1	-2.1	-3.4	2.7
CC(C)C1CN=C2N(CCNC(=O)CCC3CCCCC3)C(Cc3ccc(O)cc3)CN21 (stereo not given)	-3.8	-1.5	-4.3
Cc1ccc(NC(=O)C(OC(=O)c2ccc(NC(N)=O)cc2)c2ccccc2)cc1Cl (stereo not given)	100.5*	99.7*	13.5
Cc1cccc(Cc2cnc(N3C(=N)SC(C)C3=O)s2)c1 (stereo not given)	89.9*	38.4	8.0
COC(=O)C1=C(c2cccc(OCc3ccccc3)c2)CC2CCC1N2C(=O)NCCOc1ccc(OC)cc1 (stereo not given)	-3.4	-12.6	0.2
CC(=O)OCCN(C)c1cc(SC(C)C)c2nonc2c1[N+](=O)[O-]	2.1	8.8	0.8
O=C(c1ccccc1)c1nn(-c2ccc(Cl)cc2)c(=O)cc1C(F)(F)F	94.2*	81.0	/
CCOc1ccccc1-c1cc(C(=O)NN=Cc2cccnc2)c2ccccc2n1	3.6	2.1	13.8
CC1CCc2nc(C(C#N)=Cc3cccnc3)sc2C1 (stereo not given)	5.7	-6.6	6.0
COC(=O)c1ccc(-c2ccco2)n1Cc1nc(-c2ccc(OC)c(OC)c2)oc1C	-12.2	12.3	5.3
CC#CC[N+](C)(C)CCCCCCCCCCCC	99.9*	99.8*	23.1
COc1ccc(C(C)=NNC(=O)CNC(=O)c2ccco2)cc1	-3.2	10.7	3.5
CCC(=O)OCC(=O)C1(OC(=O)CC)C(C)CC2C3C(Cl)CC4=CC(=O)C=C[C@]4(C)C3C(O)C[C@@]21C (stereo not given in full)	0.2	-6.6	-4.7
CC(C)COc1ccc(Cc2cnc(N)nc2N)cc1	15.9	96.9*	6.1
O=C1NC(=S)SC1=Cc1cc(Br)ccc1O	31.4	39.4	9.7
C=C1C=C(C)C(C)(O)CC(O)CC(=O)C(O)C(O)C(C)CC(C)OC(=O)C(C)=CCCC=CC(OC)C(O)CC(C)C1 (stereo not given)	5.9	5.8	6.0
COc1ccccc1NC(=O)CN1CCN(CC(=O)Nc2ccc(Cl)c(C(F)(F)F)c2)CC1	-15.3	-25.9	/
CCOC1OC(C(=O)NCc2ccccc2)=CC(c2cn(C(C)=O)c3ccccc23)C1CCCO (stereo not given)	5.9	3.0	0.4
COc1ccc(C=NNC(N)=S)cc1OC(=O)c1ccccc1	9.2	-5.9	/
C=C1c2c(Cl)ccc(O)c2C(O)=C2C(=O)[C@]3(O)C(O)=C(C(N)=O)C(=O)C(N(C)C)C3C(O)C12 (stereo not given in full)	100.0*	99.7*	/
NS(=O)(=O)c1cccc(NC(=O)COC(=O)c2ccc(S(=O)(=O)N3CCOCC3)cc2)c1	1.7	0.4	12.3*
CN(CC(=O)Nc1ccc(OC(F)(F)F)cc1)C(=O)c1ccc(N2CCCC2=O)cc1	1.8	4.9	29.6*
COc1ccc(C=NNC(=O)CN2CCCc3ccccc32)c(OC)c1	0.1	-2.3	14.1
SMILES	RN4220 kill	ugtP null kill	Mtb hypoxia rep
COC(=O)C1C[C@@]2(O)C(O)C(O)C(O)CC2N1CC1CC1 (stereo not given in full)	4.1	4.3	7.4
O=C(NN=Cc1ccc([N+](=O)[O-])o1)c1cn(-c2ccccc2)nc1-c1ccc(Cl)cc1	99.3*	98.7*	-11.2
CS(=O)(=O)Nc1ccccc1C(=O)OCC(=O)N1CCC(c2ccccc2)=N1	4.2	4.8	33.0*
NC(=O)C(CC(=O)O)NC(=O)C1CCCNc2c(I)cc([N+](=O)[O-])cc2C(=O)NC(CO)C(=O)NC(Cc2ccc(O)cc2)C(=O)N1 (stereo not given)	5.1	2.4	10.7
Cc1ccc(C)c(NS(=O)(=O)c2ccc3c(c2)NC(=O)CCS3)c1	64.9	27.9	14.9
COc1ccc(Cc2n[nH]c(=S)n2NC(=O)Nc2ccc(Cl)c(Cl)c2)cc1	100.4*	99.8*	1.6
N#CC(=NNc1ccc([N+](=O)[O-])cc1)C(N)=S	16.7	14.1	/
FC(F)(F)c1cc(C(F)(F)F)c2ccc(N3CCN(c4ccc(Cl)cc4)CC3)nc2n1	40.6	48.4	12.6
CC(=O)c1c(C)n([O-])c2ccc(C)cc2[n+]1=O	15.7	12.8	64.0*
COc1ccccc1C=CCN1CCCC(CCC(=O)NCc2ccc(F)c(F)c2)C1 (stereo not given)	-0.8	4.5	-0.3
COc1ccc(C2CC(=O)C=C(c3ccc(-c4ccccc4)cc3)C2)cc1OC (stereo not given)	4.1	2.7	2.1
CCN1/C(=C/C(C)=C/c2sc3ccccc3[n+]2CC)Sc2ccccc21	99.8*	99.4*	/
COC(=O)c1cc(=O)n2c(-c3ccccc3)csc2n1	1.4	4.8	/
CNC(=S)Nc1ccc(-c2nc3ccc(C)cc3s2)cc1	-8.0	-1.1	36.7*
CC=CC(=O)Nc1cccc(C2=NOC3(C2)CC(C(N)=O)N(C(=O)Cc2ccc([N+](=O)[O-])cc2)C3)c1 (stereo not given)	1.1	-2.5	-4.7
OCCN1CCN(CCCN2c3ccccc3Sc3ccc(C(F)(F)F)cc32)CC1	-1.4	-6.4	15.6
CCN1C(=NCc2ccccc2)NC(c2ccccc2)C(C(=O)OC)C1C (stereo not given)	7.1	8.4	4.7
CCCc1ccc(-c2cc(C(=O)NN=Cc3ccc([N+](=O)[O-])o3)c3ccccc3n2)cc1	108.5*	99.1*	/
CCN1/C(=C/c2ccc3cccc(C)c3[n+]2CC)Sc2ccccc21	99.6*	99.6*	/
CN(Cc1c(F)cccc1Cl)C(=O)c1ccc(COc2ccccc2)cc1	97.3*	99.6*	6.8
CCCCOc1ccc(CSC(CC(=O)O)C(=O)O)cc1 (stereo not given)	-13.5	-1.6	18.3
Cc1ccc(NC(=O)C(OC(=O)c2ccccc2Cl)c2ccccc2)cc1Cl (stereo not given)	-6.3	17.1	-2.0
O=[N+]([O-])c1cccc(C(=NN=Cc2ccccc2Br)C23CN4CN(CN(C4)C2)C3)c1	5.6	-6.6	-2.8
Cc1[nH][nH]c(=O)c1C(c1c(C)[nH][nH]c1=O)c1cn(C)c2ccccc12	2.6	6.7	2.4
COc1cc(CSC)nc(-c2ccccc2)n1	3.1	5.3	7.3
SMILES	RN4220 kill	ugtP null kill	Mtb hypoxia rep
COc1ccc(C2CC=C(C(=O)O)C(c3ccc(F)cc3)N2S(=O)(=O)c2ccccc2C)cc1 (stereo not given)	14.1	-7.0	6.7
Oc1c(Cl)cc(Cl)cc1CNn1cnnc1	3.1	1.8	4.8
C#CC[N+](C)(C)CCCCCCCCCCCC	98.9*	98.9*	15.0
O=C(Nc1ccc(Cl)c(Cl)c1)Nc1ccc(Br)cc1F	100.4*	99.3*	2.5
C=C(C)C1CCC2(C(=O)O)CC[C@]3(C)C(CCC4[C@@]5(C)CCC(=O)C(C)(C)C5CC[C@]43C)C12 (stereo not given in full)	10.7	-24.5	-2.5
COc1ccc(Cn2c(SCc3ccc(C)cc3)nc3cc(OC)c(OC)cc3c2=N)cc1Cl	100.2*	99.5*	6.5
Cc1ccc(NC(=O)c2ccc(Nc3c([N+](=O)[O-])cc([N+](=O)[O-])cc3[N+](=O)[O-])cc2)cc1	61.9	48.8	45.7*
CCSc1cc(N2CCCC2)nc(-c2ccc(C)cc2)n1	4.1	2.9	-3.2
O=C(Nc1nnc(-c2ccccc2)s1)c1ccccc1O	90.7*	93.5*	6.6
CCOC(=O)C1C2COc3cc(OC)ccc3C2N2C(=O)c3cc(C)ccc3NC(=O)[C@@]12C (stereo not given in full)	-5.5	-1.4	-4.7
CCOc1ccccc1NS(=O)(=O)c1ccc2c(c1)NC(=O)CCS2	2.9	-5.9	2.2

High-throughput results as filed in PubChem BioAssay.
